From PubChem BioAssay (NCATS) come the findings set out here.

Molecules are shown by their SMILES. Records with an inconclusive call do not appear. The source made the active and inactive calls. Unless noted, calls follow the shape of the dose curve; as a rule, active = well fitted curve in the direction sought with a large enough effect; inconclusive = small, poorly fitted or top-dose-only effect, or another doubt; inactive = no such curve, though single readings can be large; an effect the other way counts as inactive or inconclusive.

Experiment [1] can be described thus: qHTS Validation Assay to Find Inhibitors of Chronic Active B-Cell Receptor Signaling (AID 485345; active = well fitted curve in the direction sought with a large enough effect in the main read-out, with a control signal flat, not every such curve was filed as active;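 also: 0% = untreated basal cells and 100% = 10 µM MG-132 proteasome inhibitor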). The method, boiled down:
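TMD8 ABC-DLBCL cells stably carrying doxycycline-inducible IkappaBalpha–green luciferase fusion plus unfused red luciferase; compounds 46 uM to 3 nM, 4 h at 37C with doxycycline. Corrected green/red luminescence ratio normalized to 10 uM MG-132 and basal cell wells; curves fitted.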

Experiment [2] addresses Beta-2 adrenergic receptor (Homo sapiens) (UniProt P07550). Description: qHTS validation assay of beta-arrestin-biased ligands of beta2-adrenergic receptor (AID 485366). Also: 0% is about no effect. The method, boiled down:
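Agonist activity is measured as luciferase luminescence downstream of beta-arrestin recruitment to recombinant beta2-AR in Tango cells. Exposure lasts 18 hr at 37 degrees C, and curves are categorized by r2, response size and activity.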
A general note: qHTS replaces the single test concentration by a dilution series.

The target of experiment [3] is ATP-dependent 6-phosphofructokinase (Trypanosoma brucei brucei) (UniProt O15648). As to the kind of experiment: qHTS Validation Assay to Find Inhibitors of T. brucei phosphofructokinase (AID 485368). Particulars: outcome: dose series up to 57.5 µM. An outline of the steps:
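Inhibition derived from concentration-response curves of luminescence, ranked by r2, response size and curve class; the underlying reaction used 1.25 nM PFK, 0.1 mM ATP and 0.5 mM F6P, 45 min, room temperature.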

Experiment [4] has as its target Thioredoxin reductase 1, cytoplasmic (Rattus norvegicus) (UniProt O89049). Description: qHTS Assay for Substrates of Mammalian Selenoprotein Thioredoxin Reductase 1 (TrxR1) (AID 488772).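 Also: series mostly up to about 57 µM; 0% is about no effect; a drop in NADPH fluorescence below the no-compound background marks a TrxR1 substrate.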 An outline of the steps:
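In this dual-purpose format, potential substrates are identified from the first fluorescence read after selenite addition, not from the 8-minute delta. Rat enzyme is preincubated with NADPH and then with compound at ~22 deg C.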

For experiment [5] the target is unchanged. Description: qHTS Assay for Inhibitors of Mammalian Selenoprotein Thioredoxin Reductase 1 (TrxR1) (AID 488773).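 Also: drop in NADPH fluorescence over an 8 min run after selenite addition; series mostly up to about 57 µM; % is scaled to controls: 0 for no effect and ±100 for the full control effect; nearly all actives have a fitted effect of over 40% in size.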 The conditions noted are these: Potency: inhibition. An outline of the steps: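 Inhibition is scored from the loss of NADPH fluorescence between first and last reads of an 8-min kinetic run. Selenite (400 uM) was the substrate, added after 15 min compound preincubation at room temperature.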

In experiment [6] the target is Flap endonuclease 1 (Homo sapiens) (UniProt P39748). Description: qHTS Validation Assay for the Inhibitors of Human Flap endonuclease 1 (FEN1) (AID 488816). Also: % is scaled to controls: 0 for no effect and ±100 for the full control effect. An outline of the steps: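 Enzyme reagent 10 nM; cpds pinned; 15 min RT preinc.; substrate 50 nM final; reads t=0 and 15 min; no-enzyme buffer wells as neg. control; normalized data, 4-parameter Hill fit.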
Experiment [7] concerns the target M-phase phosphoprotein 8 (Homo sapiens) (UniProt Q99549). As to the kind of experiment: qHTS Validation Assay for Inhibitors for MPP8 Chromodomain Interactions with Methylated Histone Tails (AID 488949).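 Also: AlphaScreen signal from MPP8 chromodomain bound to biotinylated H3K9me3 peptide; top concentration of the series differs between compounds; % is scaled to controls: 0 for no effect and ±100 for the full control effect; nearly all actives have a fitted effect of over 55% in size.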 An outline of the steps: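 AlphaScreen proximity signal from streptavidin donor and Ni-chelate acceptor beads (10 ug/mL each) reported binding of MPP8 to trimethyl-K9 H3(1-18) peptide, both at 50 nM. The complex formed 30 min before a 30 min compound exposure at room temperature, in PBS pH 7.4.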

The target in experiment [8] is Chromobox protein homolog 1 (Homo sapiens) (UniProt P83916). Description: qHTS Validation Assay for Inhibitors of HP1-beta Chromodomain Interactions with Methylated Histone Tails (AID 488953).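 Also: loss of AlphaScreen luminescence from HP1-beta binding biotinylated H3K9me3 peptide; series mostly up to about 110 µM; % is scaled to controls: 0 for no effect and ±100 for the full control effect; nearly all actives have a fitted effect of over 50% in size.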 An outline of the steps: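 Disruption of preformed HP1-beta:H3K9me3 peptide complexes (both 50 nM, PBS pH 7.4 with 0.01% Tween-20) is measured by AlphaScreen after 30 min compound exposure at room temperature, using streptavidin donor and nickel chelate acceptor beads at 10 ug/mL final.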

The target of experiment [9] is Methanococcus maripaludis chaperonin (MmCpn) (UniProt Q6LX38). As to the kind of experiment: High-Throughput Screening for Modulators of Cytosolic Chaperonin Activity: MmCpn Primary Screen (AID 488978).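 Also: 50 nM MmCpn enzyme hydrolysing 30 µM ATP at 37 °C; 0% is about no effect.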 An outline of the steps: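 ATPase activity of 50 nM MmCpn was assayed with 30 uM ATP, 10 minutes at 37C, after a 5 min compound preincubation at room temperature. ADP production was read as HTRF emission at 590 and 665 nm.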

For experiment [10], the target named is D(1A) dopamine receptor (Homo sapiens) (UniProt P21728). As to the kind of experiment: HTS Assay for Allosteric Agonists of the Human D1 Dopamine Receptor: Primary Screen for Agonists (AID 488981). Also: 0% is about no effect. An outline of the steps:
(§1)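 Tetracycline-induced HEK293 Trex D1 cells with forced coupling to calcium, loaded with no-wash calcium dye; kinetic fluorescence read 180 s after compound addition for agonism, then a further 180 s after an EC20 dopamine challenge for potentiation.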

Experiment [11] shares this target. Description: HTS Assay for Allosteric Agonists of the Human D1 Dopamine Receptor: Primary Screen for Antagonists (AID 488983).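 Also: calcium flux response to an EC80 dopamine challenge measured with no-wash dye; % is scaled to controls: 0 for no effect and ±100 for the full control effect; nearly all actives have a fitted effect of over 65% in size.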 The method, boiled down: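 Kinetic fluorescence at 1 cycle/sec tracked intracellular calcium in force-coupled, tetracycline-inducible HEK293 T-REx D1 cells. Loss of response to an EC80 dopamine dose, given 180 s after compound, marked antagonists.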

In experiment [12] the target is ATP-dependent 6-phosphofructokinase (Trypanosoma brucei brucei) (UniProt O15648). Description: qHTS Assay to Find Inhibitors of T. brucei phosphofructokinase: hit validation (AID 492961). Also: series mostly up to about 51 µM; % is scaled to controls: 0 for no effect and ±100 for the full control effect. The method, boiled down:
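Luminescence from ADP-Glo reports ADP generated as T. brucei PFK (1.25 nM) phosphorylates 0.5 mM fructose-6-phosphate using 0.1 mM ATP. Reactions ran 45 min at room temperature, pH 8.0.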

Experiment [13] can be described thus: Validation screen for small molecules that induce genotoxicity in human embryonic kidney (HEK293T) cells expressing luciferase-tagged ELG1 (AID 493106). Also: 0% is about no effect. An outline of the steps: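 Cells were dispensed at 2,000 per well, then 23 nL compound or DMSO was pinned in. After 16 hr at 37 °C and 5% CO2, ONE-Glo reagent was added. Luciferase activity was measured following 30 min at room temperature.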

The target of experiment [14] is ATPase family AAA domain-containing protein 5 (Homo sapiens) (UniProt Q96QE3). As to the kind of experiment: Validation screen for small molecules that inhibit ELG1-dependent DNA repair in human embryonic kidney (HEK293T) cells expressing luciferase-tagged ELG1 (AID 493107).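 Also: cells co-treated with the DNA-damaging agent 5-fluorouridine alongside compound; series mostly up to about 46 µM; % is scaled to controls: 0 for no effect and ±100 for the full control effect; inhibitors lower the ELG1-luciferase luminescence signal; nearly all actives have a fitted effect of over 70% in size.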 The method, boiled down: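 Cells are dispensed in 1536-well format, then 5-fluorouridine and compound are pinned in. After a 16 hr incubation at 37 °C and 5% CO2, ONE-Glo is added and luciferase measured on a CCD imager.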

Experiment [15] can be described thus: Nrf2 qHTS screen for inhibitors: Validation (AID 493153; active = well fitted inhibition curve with a large enough effect in the main read-out, with a control signal flat, not every such curve was filed as active). Particulars: viability change: measured here: cytotoxicity max response. The method, boiled down: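 A549 ARE_Fluc, 5% FBS OPTI-MEM; cpd titration, 18-24 h, 37°C/5% CO2. Read 1: CellTiter-Fluor (Ex 405/Em 525), cytotox. Read 2: luciferase lum, Nrf2 activity.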
Experiment [16] is described as follows: qHTS for Inhibitors of Cell Surface uPA Generation: Validation Assay (AID 493164).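 Also: RAW 264.7 macrophage cells exposed to compound for 18 h; 0% is about no effect.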 The method, boiled down: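 ATP-Lite luminescence read-out: ATP remains high when uPA activity-dependent LF translocation into the cytoplasm is blocked. RAW 264.7 cells, 18 h compound exposure at 37 C; 7-point titration, 2.45 nM to 38.3 uM final.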
A short description of experiment [17]: Quantitative high throughput screen for delayed death inhibitors of the malarial parasite plastid, 96 hour incubation (AID 488745).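 Also: luciferase-expressing P. falciparum in erythrocytes at 2% hematocrit and 0.1% parasitemia; series mostly up to about 29 µM; % is scaled to controls: 0 for no effect and ±100 for the full control effect; nearly all actives have a fitted effect of over 70% in size.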 An outline of the steps:
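Readout is firefly luciferase luminescence from an integrated reporter in P. falciparum; lower signal marks inhibited growth. Cultures at 2% hematocrit and 0.1% parasitemia were treated with compound across two generations (96 h, 37 C, 5% CO2).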

Experiment [18] can be described thus: Quantitative high throughput screen for delayed death inhibitors of the malarial parasite plastid, 48 hour incubation (AID 488752). Also: % is scaled to controls: 0 for no effect and ±100 for the full control effect; nearly all actives have a fitted effect of over 65% in size. The method, boiled down: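 First, compound was pinned into RPMI 1640 medium containing 0.5% Albumax. Next, reporter-parasite-infected erythrocytes were added to 2% hematocrit and 0.1% parasitemia. After 48 h at 37 C under 5% CO2, luciferase detection reagent was added and luminescence read.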

The target of experiment [19] is Transient receptor potential cation channel subfamily V member 1 (Homo sapiens) (UniProt Q8NER1). As to the kind of experiment: HTS Assay for Compounds that Act as Enhancers of the Vanilloid Receptor 1 (AID 488979). Also: 0% is about no effect. The method, boiled down: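 TRPV1 cells loaded with Fluo-8 calcium dye; compound added and Ca2+ signal (ex 480/em 520 nm) followed 3 min, then capsaicin at EC20 added and read 2 more min to detect enhancement.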

Experiment [20] addresses D(1A) dopamine receptor (Homo sapiens) (UniProt P21728). As to the kind of experiment: HTS Assay for Allosteric Agonists of the Human D1 Dopamine Receptor: Primary Screen for Potentiators (AID 488982). Also: 0% is about no effect. The method, boiled down: as §1

Sequence of ATP-dependent 6-phosphofructokinase (Trypanosoma brucei brucei) (O15648 whole entry, looked up): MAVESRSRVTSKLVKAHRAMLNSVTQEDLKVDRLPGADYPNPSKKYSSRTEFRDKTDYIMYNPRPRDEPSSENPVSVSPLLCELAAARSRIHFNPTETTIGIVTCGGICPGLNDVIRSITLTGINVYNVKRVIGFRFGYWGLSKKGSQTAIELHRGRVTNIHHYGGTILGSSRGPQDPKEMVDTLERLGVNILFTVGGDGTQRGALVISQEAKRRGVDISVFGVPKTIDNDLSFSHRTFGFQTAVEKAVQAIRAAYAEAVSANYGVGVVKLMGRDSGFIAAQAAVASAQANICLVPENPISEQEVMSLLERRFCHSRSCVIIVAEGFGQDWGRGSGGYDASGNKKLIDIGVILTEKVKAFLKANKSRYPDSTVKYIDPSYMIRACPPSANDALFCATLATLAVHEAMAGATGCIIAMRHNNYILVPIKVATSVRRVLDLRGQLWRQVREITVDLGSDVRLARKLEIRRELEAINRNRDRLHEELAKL
Sequence of Thioredoxin reductase 1, cytoplasmic (Rattus norvegicus) (O89049 whole entry, looked up): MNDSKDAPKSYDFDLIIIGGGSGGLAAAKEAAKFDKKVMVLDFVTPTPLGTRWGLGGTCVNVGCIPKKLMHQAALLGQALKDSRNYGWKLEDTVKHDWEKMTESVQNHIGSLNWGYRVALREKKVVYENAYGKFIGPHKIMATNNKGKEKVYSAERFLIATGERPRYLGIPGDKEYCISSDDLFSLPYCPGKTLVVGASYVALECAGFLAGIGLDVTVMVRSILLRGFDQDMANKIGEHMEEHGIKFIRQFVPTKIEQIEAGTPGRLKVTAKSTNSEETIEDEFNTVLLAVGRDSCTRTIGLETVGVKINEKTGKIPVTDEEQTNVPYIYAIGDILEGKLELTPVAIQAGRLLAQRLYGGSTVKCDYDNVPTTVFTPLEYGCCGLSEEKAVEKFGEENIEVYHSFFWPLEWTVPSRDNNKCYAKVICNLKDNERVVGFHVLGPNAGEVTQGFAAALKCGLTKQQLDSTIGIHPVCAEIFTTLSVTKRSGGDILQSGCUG
Sequence of M-phase phosphoprotein 8 (Homo sapiens) (Q99549 whole entry, looked up): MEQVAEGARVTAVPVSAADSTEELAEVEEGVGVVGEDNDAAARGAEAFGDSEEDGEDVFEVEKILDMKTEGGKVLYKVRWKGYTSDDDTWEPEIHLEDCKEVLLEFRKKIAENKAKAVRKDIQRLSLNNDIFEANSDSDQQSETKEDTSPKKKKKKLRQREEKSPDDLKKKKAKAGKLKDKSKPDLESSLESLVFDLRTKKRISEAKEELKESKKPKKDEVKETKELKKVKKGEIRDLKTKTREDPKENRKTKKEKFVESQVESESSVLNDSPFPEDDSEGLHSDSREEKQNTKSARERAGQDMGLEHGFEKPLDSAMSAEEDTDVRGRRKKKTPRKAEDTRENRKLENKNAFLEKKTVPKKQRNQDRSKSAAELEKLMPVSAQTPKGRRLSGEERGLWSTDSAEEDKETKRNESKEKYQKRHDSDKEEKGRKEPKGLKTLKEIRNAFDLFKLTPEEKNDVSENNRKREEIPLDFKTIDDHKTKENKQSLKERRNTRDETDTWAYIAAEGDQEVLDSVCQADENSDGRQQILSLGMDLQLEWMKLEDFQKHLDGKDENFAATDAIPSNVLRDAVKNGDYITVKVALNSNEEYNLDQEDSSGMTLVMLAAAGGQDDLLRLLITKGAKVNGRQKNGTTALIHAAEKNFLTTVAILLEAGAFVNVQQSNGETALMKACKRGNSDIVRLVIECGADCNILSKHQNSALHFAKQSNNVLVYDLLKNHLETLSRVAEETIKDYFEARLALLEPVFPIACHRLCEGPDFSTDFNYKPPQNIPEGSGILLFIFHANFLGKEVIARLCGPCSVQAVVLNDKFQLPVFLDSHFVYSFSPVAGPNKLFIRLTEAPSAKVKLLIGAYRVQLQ
Sequence of Chromobox protein homolog 1 (Homo sapiens) (P83916 whole entry, looked up): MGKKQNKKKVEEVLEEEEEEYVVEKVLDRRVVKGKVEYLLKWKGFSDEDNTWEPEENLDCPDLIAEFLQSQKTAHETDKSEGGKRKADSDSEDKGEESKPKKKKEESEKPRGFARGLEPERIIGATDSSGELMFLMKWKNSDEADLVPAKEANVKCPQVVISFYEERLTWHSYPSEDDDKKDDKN
Sequence of Transient receptor potential cation channel subfamily V member 1 (Homo sapiens) (Q8NER1 whole entry, looked up): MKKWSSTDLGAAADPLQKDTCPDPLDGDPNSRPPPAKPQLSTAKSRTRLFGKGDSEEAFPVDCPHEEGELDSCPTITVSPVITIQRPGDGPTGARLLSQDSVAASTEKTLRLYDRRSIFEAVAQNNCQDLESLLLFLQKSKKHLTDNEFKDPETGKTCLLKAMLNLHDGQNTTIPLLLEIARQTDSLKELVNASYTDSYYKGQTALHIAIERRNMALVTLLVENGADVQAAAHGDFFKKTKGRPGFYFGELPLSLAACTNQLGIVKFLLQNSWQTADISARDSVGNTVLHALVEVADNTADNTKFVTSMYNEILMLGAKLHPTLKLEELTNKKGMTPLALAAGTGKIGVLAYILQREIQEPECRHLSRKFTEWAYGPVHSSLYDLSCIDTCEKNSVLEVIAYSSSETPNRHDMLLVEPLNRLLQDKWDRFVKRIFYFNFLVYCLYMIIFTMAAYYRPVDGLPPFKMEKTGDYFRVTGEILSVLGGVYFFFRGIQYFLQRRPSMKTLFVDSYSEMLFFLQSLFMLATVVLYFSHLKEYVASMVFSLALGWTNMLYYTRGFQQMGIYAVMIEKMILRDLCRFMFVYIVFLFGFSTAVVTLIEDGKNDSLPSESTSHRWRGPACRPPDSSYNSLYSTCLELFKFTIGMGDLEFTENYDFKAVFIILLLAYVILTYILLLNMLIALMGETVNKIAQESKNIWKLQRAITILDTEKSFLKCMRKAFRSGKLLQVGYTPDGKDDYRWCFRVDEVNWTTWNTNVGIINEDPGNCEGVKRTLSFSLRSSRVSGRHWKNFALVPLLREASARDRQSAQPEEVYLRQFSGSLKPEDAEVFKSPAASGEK
Sequence of Flap endonuclease 1 (Homo sapiens) (P39748 whole entry, looked up): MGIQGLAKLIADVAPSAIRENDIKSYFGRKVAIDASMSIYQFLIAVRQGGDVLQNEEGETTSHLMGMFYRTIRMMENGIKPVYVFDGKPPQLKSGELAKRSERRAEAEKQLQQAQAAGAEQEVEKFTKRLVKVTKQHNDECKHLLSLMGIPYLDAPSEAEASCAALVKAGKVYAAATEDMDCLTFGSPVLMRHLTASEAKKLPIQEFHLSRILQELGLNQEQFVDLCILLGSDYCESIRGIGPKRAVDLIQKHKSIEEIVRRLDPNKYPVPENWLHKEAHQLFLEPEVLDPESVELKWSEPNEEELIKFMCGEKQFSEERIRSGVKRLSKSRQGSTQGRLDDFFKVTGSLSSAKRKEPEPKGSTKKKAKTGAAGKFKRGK
Sequence of Methanococcus maripaludis chaperonin (MmCpn) (Q6LX38 1-543): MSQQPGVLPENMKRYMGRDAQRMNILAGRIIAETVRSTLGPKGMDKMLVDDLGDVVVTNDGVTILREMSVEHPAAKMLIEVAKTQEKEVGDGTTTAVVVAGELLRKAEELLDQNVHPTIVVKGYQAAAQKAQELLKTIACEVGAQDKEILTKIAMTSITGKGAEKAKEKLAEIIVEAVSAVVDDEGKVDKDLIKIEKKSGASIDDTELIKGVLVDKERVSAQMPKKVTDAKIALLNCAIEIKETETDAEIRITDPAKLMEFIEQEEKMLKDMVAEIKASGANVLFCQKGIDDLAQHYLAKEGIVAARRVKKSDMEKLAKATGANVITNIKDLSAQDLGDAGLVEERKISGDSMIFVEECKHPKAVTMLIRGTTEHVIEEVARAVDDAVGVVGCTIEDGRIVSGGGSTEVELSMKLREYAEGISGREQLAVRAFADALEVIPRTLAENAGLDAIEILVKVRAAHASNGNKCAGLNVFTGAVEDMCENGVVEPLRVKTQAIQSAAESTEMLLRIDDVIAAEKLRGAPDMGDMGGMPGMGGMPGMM
Sequence of Beta-2 adrenergic receptor (Homo sapiens) (P07550 whole entry, looked up): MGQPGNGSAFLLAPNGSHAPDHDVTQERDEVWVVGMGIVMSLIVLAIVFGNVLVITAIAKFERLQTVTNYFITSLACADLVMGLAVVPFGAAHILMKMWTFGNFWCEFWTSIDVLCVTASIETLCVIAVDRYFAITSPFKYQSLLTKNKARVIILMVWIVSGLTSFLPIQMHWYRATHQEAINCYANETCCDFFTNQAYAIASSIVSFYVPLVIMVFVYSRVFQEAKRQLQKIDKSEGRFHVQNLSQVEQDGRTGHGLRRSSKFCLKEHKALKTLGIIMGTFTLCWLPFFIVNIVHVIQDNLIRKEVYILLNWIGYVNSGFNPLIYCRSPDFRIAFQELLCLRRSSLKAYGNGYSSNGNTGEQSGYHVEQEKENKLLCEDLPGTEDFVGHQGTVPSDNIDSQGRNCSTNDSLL
Sequence of D(1A) dopamine receptor (Homo sapiens) (P21728 whole entry, looked up): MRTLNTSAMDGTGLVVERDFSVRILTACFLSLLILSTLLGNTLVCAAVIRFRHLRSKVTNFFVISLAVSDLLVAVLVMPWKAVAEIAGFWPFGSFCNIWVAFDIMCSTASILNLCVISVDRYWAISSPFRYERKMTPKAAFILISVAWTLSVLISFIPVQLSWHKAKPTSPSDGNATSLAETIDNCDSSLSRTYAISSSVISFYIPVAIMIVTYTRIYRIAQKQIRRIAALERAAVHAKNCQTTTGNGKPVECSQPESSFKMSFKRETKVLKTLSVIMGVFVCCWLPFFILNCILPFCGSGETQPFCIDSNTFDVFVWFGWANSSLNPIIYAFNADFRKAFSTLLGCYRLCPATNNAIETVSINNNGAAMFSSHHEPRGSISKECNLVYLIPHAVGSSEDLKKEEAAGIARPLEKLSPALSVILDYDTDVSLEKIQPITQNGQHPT

Turning to `CC(=O)O[C@]1(C(C)=O)CC[C@H]2[C@@H]3C=C(Cl)C4=CC(=O)[C@@H]5C[C@@H]5[C@]4(C)[C@H]3CC[C@@]21C`, the result in [1], in experiment [2], in [3], in [6], in experiment [9] and in experiment [10] was inactive. For the same compound, the result in experiment [12], in experiment [14], in experiment [15] and in experiment [16] was inactive. The Potency entry in experiment [4], in [5], in [7], in experiment [8], in [11] and in experiment [13] was “inactive” each time. The viability change in [15] turned out to be 2.19%.

Turning to `O=C(O)CCc1nc(-c2ccccc2)c(-c2ccccc2)o1`, the compound was classed as inactive in [1], in experiment [2], in [3], in [18], in [9] and in experiment [19]. Further, the compound was classed as inactive in experiment [10], in experiment [20], in experiment [12], in experiment [14] and in experiment [16]. Further, the Potency entry in [17], in [4], in experiment [5], in [8], in [11] and in experiment [13] was “inactive” in each case.

For `CCn1cc(C(=O)O)c(=O)c2ccc(C)nc21`, the compound was classed as inactive in [1], in experiment [2], in [3], in experiment [9], in experiment [10] and in experiment [20]. The result in experiment [14] and in [16] was inactive. For the same compound, the Potency entry in [4], in experiment [5], in [8], in [11] and in experiment [13] was “inactive” each time.

`O=C1NC(=O)C(c2ccccc2)(c2ccccc2)N1`: the compound was classed as inactive in experiment [1], in [2], in [3], in experiment [18], in experiment [6] and in experiment [9]. In addition, the outcome in experiment [19], in [10], in experiment [20], in experiment [14], in experiment [15] and in experiment [16] was inactive. The Potency result in experiment [17], in experiment [4], in [5], in experiment [7], in experiment [8] and in [11] was “inactive” each time. In experiment [13], the Potency result is “inactive”. The viability change in experiment [15] was -3.24%.

On to `CCN(CC)C(=O)c1ccc(O)c(OC)c1`, for which the compound was classed as inactive in [1], in experiment [2], in [3], in experiment [18], in [9] and in experiment [19]. In addition, the compound was classed as inactive in experiment [10], in experiment [20], in experiment [12], in experiment [14], in [15] and in experiment [16]. The Potency entry in experiment [17], in [4], in [5], in experiment [7], in [8] and in experiment [11] was “inactive” each time. Also, the Potency entry in experiment [13] was “inactive”. In [15], the viability change stood at 8.03%.

With `CC(=O)CCCCn1c(=O)c2c(ncn2C)n(C)c1=O`, the call in experiment [1], in experiment [2], in experiment [3], in experiment [18], in experiment [9] and in experiment [19] was inactive. For the same compound, the compound was called inactive in experiment [10], in experiment [20], in [12], in experiment [15] and in experiment [16]. Further, the Potency result in [17], in experiment [4], in experiment [5], in experiment [7], in [8] and in [11] was “inactive” in each case. Moreover, in [13], the Potency result was “inactive”. The viability change in experiment [15] was -8.24%.

In the case of `O=C(NCCN1CCOCC1)c1ccc(Cl)cc1`, the call in [1], in experiment [2], in experiment [3], in experiment [9], in [10] and in [20] was inactive. The compound was classed as inactive in [14], in experiment [15] and in experiment [16]. The Potency result in experiment [4], in experiment [5], in experiment [7], in [11] and in experiment [13] was “inactive” each time. Besides, the viability change in experiment [15] was -1.31%.

With `CCCCCN(C)CCC(O)(P(=O)(O)O)P(=O)(O)O`, the compound was classed as inactive in experiment [1], in [2], in experiment [3], in experiment [6], in [9] and in experiment [10]. Further, the outcome in experiment [20], in [12], in experiment [14], in [15] and in experiment [16] was inactive. In addition, the Potency entry in experiment [4], in experiment [5], in experiment [7], in experiment [8], in experiment [11] and in experiment [13] was “inactive” throughout. Also, the viability change in [15] is -4.22%.
